An excerpt weighted towards active compounds, which were near 19% of everything screened.
IL1B secr inh: inhibitors of inflammasome signaling (IL-1 beta secretion); THP-1 LPS/ATP IL-1B secretion, AlphaLISA, 16 h; hits give low values; 360,000 compounds, 4.7% hits; AID 743279; activity change, % at 57.5 µM; in the data active means activity change below about -50%; inconclusive means mostly about -30% to -49%
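Secreted IL-1B measured by AlphaLISA bead assay after 16 h compound exposure of THP-1 cells; compounds (final up to 57.5 uM) added 1 h before LPS (250 ng/mL) and ATP (1.25 mM) stimulation; lower signal means less secretion.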
HT1080-NT tox: kills 2HG-producing HT-1080-NT fibrosarcoma cells. HT-1080-NT fibrosarcoma viability, CellTiter-Glo ATP luminescence, 48 h. AID 686970. 360,000 compounds, 1.6% hits. Potency, µM (highest dose often 46.1 µM), inactives show at the top dose activity, negative = less viability, actives largely listed as cytotoxic;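 further: NT is the 2HG producing partner of a matched IDH1 knockdown line; potency means the concentration at half of the fitted maximal effect; 0% = DMSO-treated cells and -100% = media-only wells without cells; nearly all actives have a fitted effect of over 55% in size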
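Compounds were tested in concentration-response format on HT-1080-NT cells for 48 hours at 37 degrees C. Cell viability came from CellTiter-Glo luminescence; curves were classified by r2, response magnitude and activity.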
HT1080 IDH1KD tx: toxicity to HT-1080 IDH1 knockdown cells (counter line); HT-1080 IDH1 knockdown viability, ATP luminescence, 48 h; Potency, µM (doses to about 46.1 µM), for the others: top-dose activity, negative = toxicity, hits mostly cytotoxic; 360,000 compounds, 2% hits; AID 686971;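 further: potency means the concentration at half of the fitted maximal effect; 0% = DMSO wells and -100% = cell-free medium wells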
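Using the IDH1-knockdown HT-1080 line run in the same batch and compound series as the NT line, viability after 48 h at 37 °C was determined by CellTiter-Glo luminescence and expressed as % activity.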
TDP1 cell CPT: DT40-hTDP1 cell growth loss with CPT; chicken DT40 Tdp1-/-;hTDP1 cells + 20 nM CPT, ATP luminescence, 48 h; Potency, µM (titrated, usually from 46.2 µM), for inactives: top-dose activity change, negative = growth inhibition, actives largely listed as inhibitors; 420,000 compounds, 12% hits; further: potency means the concentration at half of the fitted maximal effect; nearly all actives have a fitted effect of over 55% in size
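Chicken DT40 Tdp1-/- cells stably complemented with human TDP1 were seeded at 400 cells/well in medium containing 20 nM camptothecin, exposed to pin-transferred compounds, and grown at 37 °C for at least 48 hr. Viability was read as ATP luminescence.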
TDP1 cell noCPT: qHTS for Inhibitors of human tyrosyl-DNA phosphodiesterase 1 (TDP1): qHTS in cells in absence of CPT; 420,000 compounds, 15% hits; Potency, µM (titrated, usually from 46.2 µM), inactives show at the highest dose activity change, negative = growth inhibition, usual class: inhibitors; DT40 Tdp1-/- hTDP1 cells, no CPT, ATP luminescence, 48 h; further: potency means the concentration at half of the fitted maximal effect; nearly all actives have a fitted effect of over 55% in size
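A cellular qHTS used chicken DT40 cells lacking endogenous Tdp1 but carrying stably transfected human TDP1. Compounds were applied without camptothecin, and cell growth kinetics were judged by ATP-dependent luminescence after ≥48 hr.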
An asterisk follows results filed as active; [ ] = another dose, or the depositor's remark. Unless noted, the call rests on the fitted dose curve; in most records, active means well fitted curve in the direction sought with a large enough effect; inconclusive means small, poorly fitted or top-dose-only effect, or another doubt; inactive means no such curve, though single readings can be large; an effect the other way counts as inactive or inconclusive. Unless noted, on the % scale 0 is the no-effect control and ±100 the full control effect.

Results for Cc1nn(-c2ccccc2)c2c1C(c1ccc(Br)s1)C(C#N)=C(N)O2 (centres undefined) ?
IL1B secr inh: 10; HT1080-NT tox: -9%; HT1080 IDH1KD tx: -3%; TDP1 cell CPT: inconclusive; TDP1 cell noCPT: 12µM*

How did Cn1nc(C(C)(C)C)cc1C(=O)N1CCCCC1c1cc(C(=O)Nc2ccc3c(c2)OCO3)no1 (centres undefined) do in these assays?
IL1B secr inh: 18; HT1080-NT tox: -24%; HT1080 IDH1KD tx: inconclusive; TDP1 cell CPT: 18µM*; TDP1 cell noCPT: 4.6µM*

Results for COc1cccc2c1c(NC(=O)Nc1ccc(F)cc1F)nn2C ?
IL1B secr inh: 28; HT1080-NT tox: 2%; HT1080 IDH1KD tx: 19%; TDP1 cell CPT: 0%; TDP1 cell noCPT: 3%

How did CCCN(C(=O)c1cc2c(=O)oc3ccccc3c2s1)c1ccc(CC)cc1 do in these assays?
TDP1 cell CPT: 3%; TDP1 cell noCPT: 17%

How did COc1ccc(CN2COc3ccc4c(-c5ccc(OC)cc5)cc(=O)oc4c3C2)cc1 do in these assays?
TDP1 cell CPT: 9.2µM*; TDP1 cell noCPT: 21µM*

What do the screens show for `O=C(COC(=O)CCc1ccc(S(=O)(=O)N2CCOCC2)cc1)NCc1ccccc1`?
IL1B secr inh: 11; HT1080-NT tox: 10%; HT1080 IDH1KD tx: 11%; TDP1 cell CPT: -2%; TDP1 cell noCPT: -8%

What do the screens show for `COc1cc(C(=O)Oc2c(CN3CCOCC3)cc(Cl)c3cccnc23)cc(OC)c1OC`?
IL1B secr inh: 33; HT1080-NT tox: inconclusive; HT1080 IDH1KD tx: inconclusive; TDP1 cell CPT: 2.6µM*; TDP1 cell noCPT: 5.2µM*

What do the screens show for `COc1ccccc1CN1CCCC(C(=O)N(C)Cc2ccccc2)C1` (centres undefined)?
IL1B secr inh: -1; HT1080-NT tox: -4%; HT1080 IDH1KD tx: -19%; TDP1 cell CPT: inconclusive; TDP1 cell noCPT: inconclusive

Results for O=C1C=C(c2ccccc2)C(=O)N1Nc1ccccc1 ?
IL1B secr inh: -101*; HT1080-NT tox: -5%; HT1080 IDH1KD tx: inconclusive; TDP1 cell CPT: 4.1µM*; TDP1 cell noCPT: 5.8µM*

Results for Cc1cccc(NCc2ccc(Br)cc2)n1 ?
IL1B secr inh: -62*; HT1080-NT tox: -21%; HT1080 IDH1KD tx: 0%; TDP1 cell CPT: inconclusive; TDP1 cell noCPT: inconclusive

What do the screens show for `CCNC(=O)CN(c1ccc(Oc2ccccc2)cc1)S(=O)(=O)c1ccccc1`?
IL1B secr inh: inconclusive; HT1080-NT tox: -2%; HT1080 IDH1KD tx: -9%; TDP1 cell CPT: -29%; TDP1 cell noCPT: inconclusive

Results for Cc1cc(C)c(C(N)=O)c(Nc2cccc3ccccc23)n1 ?
IL1B secr inh: 14; HT1080-NT tox: -1%; HT1080 IDH1KD tx: 1%; TDP1 cell CPT: -10%; TDP1 cell noCPT: -23%

Results for OC[C@@H]1CN(Cc2cccc(C(F)(F)F)c2)C[C@H](n2cnc3c(NCc4ccco4)ncnc32)O1 ?
IL1B secr inh: 10; HT1080-NT tox: -16%; HT1080 IDH1KD tx: -17%; TDP1 cell CPT: 18µM*; TDP1 cell noCPT: inconclusive

How did Cc1noc(C)c1COc1ccccc1C(=O)NCc1ccco1 do in these assays?
IL1B secr inh: 14; HT1080-NT tox: 1%; HT1080 IDH1KD tx: -1%; TDP1 cell CPT: 3%; TDP1 cell noCPT: 0%

Results for C[C@@H](C(=O)NCCc1c[nH]c2ccccc12)[C@@H]1C[C@@]1(C)[C@@H](NC(=O)OCc1ccccc1)c1ccccc1 ?
IL1B secr inh: inconclusive; HT1080-NT tox: -5%; HT1080 IDH1KD tx: -4%; TDP1 cell CPT: 13µM*; TDP1 cell noCPT: 18µM*

How did COCC(=O)N1CCC2(CCCN(c3ccncc3)C2)CC1 do in these assays?
TDP1 cell CPT: -4%; TDP1 cell noCPT: 3%

What do the screens show for `Cc1ccc(-n2c3c(cc(-c4nc(-c5ccc(Cl)cc5)cs4)c2=O)C(=O)CC(C)(C)C3)cc1`?
TDP1 cell CPT: -11%; TDP1 cell noCPT: -4%

Results for COc1ccccc1CNc1cc(-c2ccccc2)nc2nncn12 ?
TDP1 cell CPT: 23µM*; TDP1 cell noCPT: 16µM*

Results for COc1ccc(N(CC(=O)N2CCN(c3ccc(Cl)cc3)CC2)S(=O)(=O)c2c(C)noc2C)cc1 ?
IL1B secr inh: inconclusive; HT1080-NT tox: -15%; HT1080 IDH1KD tx: -11%; TDP1 cell CPT: inconclusive; TDP1 cell noCPT: inconclusive

Results for COc1ccc(-c2ccc(C(=O)NCc3ccc(N(C)C)cc3)c3occc23)c(C)c1 ?
IL1B secr inh: -15; HT1080-NT tox: -12%; HT1080 IDH1KD tx: inconclusive; TDP1 cell CPT: inconclusive; TDP1 cell noCPT: 16µM*

Results for CCN(CC)CCN(C(=O)CCS(=O)(=O)c1ccccc1)c1nc2cc(C)cc(C)c2s1 ?
IL1B secr inh: -102*; HT1080-NT tox: inconclusive; HT1080 IDH1KD tx: inconclusive; TDP1 cell CPT: 21µM*; TDP1 cell noCPT: inconclusive

What do the screens show for `O=C(Nc1ccc(F)cc1)N(Cc1ccco1)Cc1cc2cc3c(cc2[nH]c1=O)OCO3`?
IL1B secr inh: inconclusive; HT1080-NT tox: -18%; HT1080 IDH1KD tx: -5%; TDP1 cell CPT: inconclusive; TDP1 cell noCPT: 23µM*

How did O=C(C1CCC1)N1CCN(S(=O)(=O)c2ccc(F)cc2)CC1 do in these assays?
IL1B secr inh: 4; HT1080-NT tox: 0%; HT1080 IDH1KD tx: 3%; TDP1 cell CPT: -27%; TDP1 cell noCPT: -25%

How did COc1ccccc1/C=C1\Oc2cc(OC(=O)N3CCOCC3)ccc2C1=O do in these assays?
IL1B secr inh: -9; HT1080-NT tox: -5%; HT1080 IDH1KD tx: 0%; TDP1 cell CPT: 15µM*; TDP1 cell noCPT: 23µM*

How did C=C(C)COC(=O)C1CC2OC2CC1C(=O)OCC(=C)C (centres undefined) do in these assays?
IL1B secr inh: 3; HT1080-NT tox: -3%; HT1080 IDH1KD tx: 6%; TDP1 cell CPT: -3%; TDP1 cell noCPT: -24%

Results for CCOc1ccc2nc(SC3CC(=O)N(c4cccc(OC)c4)C3=O)sc2c1 (centres undefined) ?
IL1B secr inh: -3; HT1080-NT tox: 12%; HT1080 IDH1KD tx: 10%; TDP1 cell CPT: 3.3µM*; TDP1 cell noCPT: 3.7µM*

How did C=CCOC(=O)C(C#N)c1nc2ccccc2nc1N1CCN(Cc2ccccc2)CC1 (centres undefined) do in these assays?
IL1B secr inh: -23; HT1080-NT tox: 1%; HT1080 IDH1KD tx: 0%; TDP1 cell CPT: inconclusive; TDP1 cell noCPT: 23µM*

What do the screens show for `CNC(=O)C[C@@H]1C(=O)N(c2ccc(Br)cc2)CC1(C)C`?
IL1B secr inh: 3; HT1080-NT tox: -2%; HT1080 IDH1KD tx: 2%; TDP1 cell CPT: 6%; TDP1 cell noCPT: -5%

How did C/C(CCc1ccc2c(c1)OCO2)=N\NC(=O)c1ccccc1Br do in these assays?
IL1B secr inh: -2; HT1080-NT tox: 21%; HT1080 IDH1KD tx: 5%; TDP1 cell CPT: 18%; TDP1 cell noCPT: -14%

Results for CC(Oc1ccccc1)C(=O)Nc1cccc(-c2nc3ccccc3[nH]2)c1 (centres undefined) ?
IL1B secr inh: 10; HT1080-NT tox: -6%; HT1080 IDH1KD tx: -3%; TDP1 cell CPT: inconclusive; TDP1 cell noCPT: inconclusive

Screens (PubChem)
